Results as given in PubChem BioAssay (NCI).
This is part of a sample that, as a whole, favours compounds with a hit. Of some 79,000 tested, about 15% had one in any assay. Unmarked numbers belong to inactive results. Active and inactive are the calls of the source. Cut-off read from the data, not from the text of the source: active = growth inhibition above about 70%; inactive = the rest.

What was measured:
[1] = NCI Yeast Anticancer Drug Screen. Data for the rad50 strain (AID 155);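 note: 0% = growth of vehicle-only cultures of the same strain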; settings: S. cerevisiae rad50 strain growth inhibition, stronger effect = higher value
In short: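 Yeast carrying a defined DNA repair defect were exposed to test compounds, and growth was compared with vehicle-treated controls to give percent inhibition.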

[2] = NCI Yeast Anticancer Drug Screen. Data for the mec2-1 strain (AID 157); settings: S. cerevisiae mec2-1 strain, stronger effect = higher value
In short: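 Compounds were applied to mec2-1 yeast cells. Their growth was then compared with that of vehicle-treated cultures to give growth inhibition.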

[3] = NCI Yeast Anticancer Drug Screen. Data for the sgs1 mgt1 strain (AID 161);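 note: 0% = growth of cultures given vehicle only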; settings: S. cerevisiae sgs1 mgt1 strain, stronger effect = higher value
In short: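 Growth of a repair-deficient yeast mutant was monitored after compound treatment and expressed as inhibition relative to vehicle-treated cultures.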

[4] = NCI Yeast Anticancer Drug Screen. Data for the cln2 rad14 strain (AID 165);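 note: 0% = growth equal to vehicle treated cultures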; settings: S. cerevisiae cln2 rad14 strain, stronger effect = higher value
In short: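 Strain: cln2 rad14 yeast, altered in cell cycle control and DNA damage repair. Read-out: growth inhibition vs vehicle.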

[5] = NCI Yeast Anticancer Drug Screen. Data for the bub3 strain (AID 167); settings: S. cerevisiae bub3 mutant strain, stronger effect = higher value
In short: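 Compounds were applied to a genetically altered yeast strain carrying a cell-cycle control defect. Growth inhibition was scored against vehicle-treated controls.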

[6] = NCI Yeast Anticancer Drug Screen. Data for the mlh1 rad18 strain (AID 175); settings: S. cerevisiae mlh1 rad18 strain growth inhibition, stronger effect = higher value
In short: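 A repair-deficient yeast strain is exposed to test compound, and growth is scored relative to vehicle-treated controls.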

[7] = at 5.0 µM (retest, dose inferred, filed as 0.5)
[8] = at 50.0 µM (retest, dose inferred, filed as 5.0)

SMILES	growth inhibition [1, 7]	growth inhibition [1, 8]	growth inhibition ([1]; at 50.0 µM)	growth inhibition [2, 7]	growth inhibition [2, 8]	growth inhibition ([2]; at 50.0 µM)	growth inhibition [3, 7]	growth inhibition [3, 8]	growth inhibition ([3]; at 50.0 µM)	growth inhibition [4, 7]	growth inhibition [4, 8]	growth inhibition ([4]; at 50.0 µM)	growth inhibition [5, 7]	growth inhibition [5, 8]	growth inhibition ([5]; at 50.0 µM)	growth inhibition [6, 7]	growth inhibition [6, 8]	growth inhibition ([6]; at 50.0 µM)
COc1ccc(C2=C(Cl)C(=O)N(c3ccc(OC)cc3OC)C(=O)C2(Cl)Cl)cc1	4%	42%	74.5% (active)	-9%	36%	89.9% (active)	5%	54%	70.8% (active)	-9%	25%	44.5%	-5%	28%	56.5%	3%	8%	79.8% (active)
CC(CN(CC(=O)O)CC(=O)O)N(CC(=O)O)CC(=O)O.[Cl][Pd][Cl] (configuration not stated)	27%	89% (active)	88.3% (active)	7%	87% (active)	91.5% (active)	40%	92% (active)	82% (active)	14%	81% (active)	57.2%	22%	91% (active)	86.4% (active)	30%	83% (active)	90.7% (active)
COC1C=COC2(C)Oc3c(C)c(O)c4c(O)c(c(C5SCCS5)c(O)c4c3C2=O)NC(=O)C(C)=C/C=C\C(C)C2OC(C)(C)OC(C2C)C(C)C(OC(C)=O)C1C (configuration not stated)	5%	83% (active)	86.7% (active)	8%	93% (active)	93.6% (active)	-2%	36%	90.8% (active)	20%	93% (active)	90.3% (active)	5%	95% (active)	83.8% (active)	9%	92% (active)	87.8% (active)
O=C1Nc2ccccc2/C1=N\N=c1/scc(-c2ccccc2)n1-c1ccccc1	13%	72% (active)	59.5%	5%	74% (active)	74.5% (active)	8%	61%	62.1%	10%	90% (active)	62.6%	9%	87% (active)	51.7%	9%	78% (active)	88.5% (active)
CC(C)N(CN1C(=O)N/C(=C/c2cccc(/C=C3/NC(=O)N(CN(C(C)C)C(C)C)C3=O)c2)C1=O)C(C)C	7%	8%	21%	-15%	-11%	2.95%	-1%	3%	-2.5%	-19%	-15%	63.4%	12%	30%	17.6%	7%	8%	-4.65%
CC(=O)Oc1c(Cl)cc(Cl)cc1C(c1cc(Cl)cc(Cl)c1OC(C)=O)C(Cl)(Cl)Cl	6%	31%	90.8% (active)	2%	25%	98.3% (active)	-1%	-5%	83.9% (active)	-10%	2%	82.8% (active)	-3%	20%	98.3% (active)	-2%	23%	95.5% (active)
N#Cc1c(Cl)nc2ccccc2c1N=[N+]=[N-]	-1%	12%	50.6%	-19%	-9%	63.3%	-14%	18%	56.2%	6%	8%	50.5%	-8%	-15%	14.8%	-18%	8%	58.2%
CCC(=O)/C(=C\I)c1ccccc1	26%	26%	89.3% (active)	-6%	-6%	92.2% (active)	23%	23%	86.7% (active)	8%	8%	89.9% (active)	7%	7%	89.5% (active)	21%	21%	85.5% (active)
COCCCNC(=O)SC	0%	-2%	-9.65%	2%	-1%	-22.4%	3%	2%	-15.6%	-2%	0%	56.6%	0%	2%	-6.85%	0%	-2%	19.1%
CC(CCNCCC#N)CC(C)(C)C (configuration not stated)	6%	66%	76.9% (active)	-4%	32%	47.8%	9%	43%	86.2% (active)	7%	33%	48.5%	7%	47%	63%	12%	66%	68.8%
C[C@@]12C(=O)OC(=O)[C@]1(C)[C@H]1CC[C@@H]2O1	96% (active)	98% (active)	93.2% (active)	94% (active)	99% (active)	94.2% (active)	97% (active)	97% (active)	93.3% (active)	78% (active)	98% (active)	91.8% (active)	70% (active)	99% (active)	92.8% (active)	96% (active)	98% (active)	92.5% (active)
CCCCCCC(=O)CC(SCCN)c1ccccc1Cl (configuration not stated)	9%	52%	99.2% (active)	-5%	56%	99.4% (active)	-12%	48%	99.2% (active)	12%	99% (active)	98.3% (active)	-5%	99% (active)	98.9% (active)	1%	55%	98.8% (active)
C/C=c1/[nH]c(=O)/c(=C\c2ccccc2)[nH]c1=O	-3%	9%	11.3%	2%	-1%	-3.8%	-2%	2%	-5.45%	3%	-2%	24.6%	-2%	-4%	-7.35%	24%	1%	4.35%
CC1=C(/C=C/C(C)=N/NC(N)=S)C(C)(C)CCC1	24%	87% (active)	84.5% (active)	5%	88% (active)	80.5% (active)	22%	88% (active)	65.8%	15%	85% (active)	76.9% (active)	16%	86% (active)	80.1% (active)	6%	89% (active)	85% (active)
CC(C)(C)CC(C)(C)c1ccc(OCCSC(=N)N)cc1	95% (active)	100% (active)	99.3% (active)	99% (active)	100% (active)	99.6% (active)	75% (active)	99% (active)	99.2% (active)	99% (active)	99% (active)	98.6% (active)	99% (active)	100% (active)	99.4% (active)	99% (active)	99% (active)	99.2% (active)
NC(=O)/C=C/C(=O)c1c(Cl)cccc1Cl	97% (active)	100% (active)	91.1% (active)	99% (active)	100% (active)	92% (active)	99% (active)	100% (active)	91.7% (active)	46%	98% (active)	90.3% (active)	99% (active)	100% (active)	88.3% (active)	100% (active)	100% (active)	91% (active)
CCCCCCCCCCCCCCCCNc1ccn(C2CC(OP(=O)(O)OCC3OC(n4cc(CC)c(=O)[nH]c4=O)CC3O)C(CO)O2)c(=O)n1 (configuration not stated)	73% (active)	97% (active)	41.8%	26%	97% (active)	12.8%	94% (active)	97% (active)	58%	7%	64%	39.5%	-19%	92% (active)	11.8%	59%	87% (active)	16.3%
Cn1c(C(C)(C)OC(=O)Oc2ccccc2)cnc1[N+](=O)[O-]	0%	51%	37.1%	-1%	24%	16.8%	3%	68%	65.5%	4%	31%	30.4%	0%	4%	1.35%	9%	54%	38.8%
c1cc[c]([Sn]([NH]c2ncnc3[nH]cnc23)([NH]c2ncnc3[nH]cnc23)[c]2ccccc2)cc1	-10%	93% (active)	71% (active)	-6%	95% (active)	47.6%	2%	96% (active)	58.3%	-2%	73% (active)	29.4%	-4%	95% (active)	57.4%	-7%	94% (active)	89.2% (active)
